Screens (PubChem BioAssay)
FH mod: Identification of activators of human fumarate hydratase by quantitative high-throughput screening. AID 1347055, 2019. FH coupled MDH/diaphorase resazurin fluorescence, 15 min. Potency, µM (doses to about 79.9 µM), hits mostly inhibitors. hit rate 0.22% among 54,000; note: the screen sought activators but most active calls are inhibition curves; nearly all actives have a fitted effect of over 45% in size
Target sequence (P07954 whole entry, looked up): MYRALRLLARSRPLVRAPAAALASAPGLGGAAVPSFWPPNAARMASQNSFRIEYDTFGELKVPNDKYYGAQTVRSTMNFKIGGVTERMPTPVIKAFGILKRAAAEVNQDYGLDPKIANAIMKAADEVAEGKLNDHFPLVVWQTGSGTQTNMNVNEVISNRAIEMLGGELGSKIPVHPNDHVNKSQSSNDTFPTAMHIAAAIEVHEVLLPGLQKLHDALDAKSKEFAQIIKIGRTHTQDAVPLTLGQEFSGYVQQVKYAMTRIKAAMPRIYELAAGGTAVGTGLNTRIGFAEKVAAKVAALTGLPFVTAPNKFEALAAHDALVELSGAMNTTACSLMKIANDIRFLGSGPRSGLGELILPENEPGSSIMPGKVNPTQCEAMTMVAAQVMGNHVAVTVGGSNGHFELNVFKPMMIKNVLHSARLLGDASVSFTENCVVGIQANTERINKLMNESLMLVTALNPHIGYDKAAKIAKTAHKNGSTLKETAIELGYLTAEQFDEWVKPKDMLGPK
PMP22 txn prim: PMP22 gene transcription modulation | Potency, µM (doses to about 57.5 µM), hits mostly inhibitors | S16 Pmp22-F2sN Schwann cells, FLuc/NLuc coincidence luminescence, 24 h | hit rate 2% among 43,000; active = clear falling dose curves in both reporters; inconclusive = both reporters move, but less clearly or upward; inactive = either reporter flat; the % is the NLuc reporter signal
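Reporter cells (S16 Pmp22-F2sN, 500–1,000 per well) exposed to compounds for 24 h, 37C, 5% CO2; lysis with FLuc read after 10 min, then Stop&Glo and NLuc read after 10 min.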
HTT prom inh: inhibits huntingtin promoter activity | HEK293 HTT promoter firefly luciferase reporter, 24 h | Potency, µM (doses to about 57.5 µM), most hits filed as inhibitors | hit rate 0.93% among 48,000; note: nearly all actives have a fitted effect of over 50% in size
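HEK293 cells carrying firefly luciferase reporters were seeded at 2,500 per well in Opti-MEM and cultured for 24 h. They were then treated with compounds at up to 57.5 uM final for 24 h at 37 degrees C before Dual-Glo luminescence readout.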
HTT-AS act: HTT-AS promoter activation. hit rate 0.24% among 48,000. HEK293 HTT-AS promoter firefly luciferase reporter, 24 h; response scale: percent change from vehicle, -100% = no light. Potency, µM (top dose mostly 57.5 µM), usual class: activators. AID 1508624; note: nearly all actives have a fitted effect of over 55% in size
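Quantitative HTS used concentration series of up to 57.5 uM final on HEK293 luciferase reporter cells, 24 h at 37 degrees C. Readout was Dual-Glo firefly luminescence.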
pS6 MEF inh: reduces mTORC1 signaling in Tsc2 and p53 null MEF cells; Tsc2-/- p53-/- MEF, phospho-rpS6 immunofluorescence/PI, 24 h; Potency, µM (titrated, usually from 38.3 µM), hits mostly inhibitors; hit rate 0.78% among 44,000; AID 493208; note: nearly all actives have a fitted effect of over 50% in size
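Cell-based qHTS: Tsc2-/- p53-/- MEF, 24 h cpd, 37 °C; fix/perm, anti-phospho-S6 Alexa-488 + PI; Acumen 488 nm scan; pS6/PI ratio, % positive cells; rapamycin 7.5 nM = inhibition ref; PI count = viability.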
S16 viability: S16 Schwann cell cytotoxicity; S16 Pmp22-F2sN Schwann cells (luciferase reporters placed in the Pmp22 gene) viability, CellTiter-Glo, 24 h; hit rate 0.48% among 43,000; Potency, µM (series often up to 57.5 µM), hits mostly cytotoxic; note: nearly all actives have a fitted effect of over 65% in size
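Rat S16 Schwann reporter line, 24 h treatment with library compounds delivered at 23 nL per well. Cell viability by CellTiter-Glo luminescence.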
NLuc saturating: inhibits NanoLuc at saturating substrate, PMP22 counter-screen; shares compounds with PMP22 txn prim; Secreted NLuc enzyme (filtered S16 cell medium), Nano-Glo luminescence; Potency, µM (doses to about 57.5 µM), hits mostly inhibitors; hit rate 4% among 690
NLuc Km ctr: counter-screen for PMP22 expression modulators: NanoLuc inhibition at Km; shares compounds with PMP22 txn prim; secreted NLuc enzyme, coelenterazine luminescence, Km conditions; Potency, µM (top dose mostly 57.5 µM), actives largely listed as inhibitors; hit rate 5% among 690
FLuc ctr PMP22: inhibits firefly luciferase, PMP22 counter-screen | shares compounds with PMP22 txn prim | 690 tested, under 10 active | Potency, µM (titrated, usually from 57.5 µM), usual class: inhibitors | purified P. pyralis FLuc, luminescence, 10 min
S16 viab conf: S16 Schwann cell cytotoxicity, confirmatory | shares compounds with PMP22 txn prim | S16 Schwann cells viability, CellTiter-Glo ATP luminescence, 24 h | Potency, µM (doses to about 57.5 µM), most hits filed as cytotoxic | hit rate 7% among 690 | AID 1508641
PMP22 txn conf: PMP22 transcription modulation, confirmatory | shares compounds with PMP22 txn prim | S16 Schwann cells Pmp22-F2sN, dual luciferase, 24 h | Potency, µM (highest dose often 57.5 µM), hits mostly inhibitors | hit rate 22% among 690; active = clear falling dose curves in both reporters; inconclusive = both reporters move, but less clearly or upward; inactive = either reporter flat; the % is the FLuc reporter signal
PMP22 HiBiT cnf: rat PMP22 protein level modulation, confirmatory. shares compounds with PMP22 txn prim. S16 Schwann cells Pmp22-HiBiT, luminescence, 48 h. Potency, µM (titrated, usually from 27.9 µM), hits mostly inhibitors. 95 tested, under 10 active
Target sequence (P25094 whole entry, looked up): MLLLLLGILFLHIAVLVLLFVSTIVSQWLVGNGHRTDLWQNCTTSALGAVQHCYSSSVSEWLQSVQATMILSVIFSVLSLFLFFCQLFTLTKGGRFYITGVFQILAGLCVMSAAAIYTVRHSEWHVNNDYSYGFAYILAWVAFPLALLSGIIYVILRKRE
Large screens that a line does not name were inactive (follow-up assays come after a bar, where shown). A selection: hits, their analogues and other compounds. The true share with any hit is near 3.3%. Unless noted, calls come from the whole dose curve; as a rule, active = well fitted curve in the direction sought with a large enough effect; inconclusive = small, poorly fitted or top-dose-only effect, or another doubt; inactive = no such curve, though single readings can be large; an effect the other way counts as inactive or inconclusive.

COc1ccc(C(OC2OC(CO)C(O)C(O)C2O)C(C)O)cc1 (centres undefined)	none (no result: PMP22 txn prim, HTT prom inh, HTT-AS act, pS6 MEF inh, S16 viability)
C/C=C/C=C/C=C/C(=O)O[C@@H]1C=C(CO)C(O)(C(=O)O)[C@@]2(C)CCCC(C)(C)[C@H]12 (some centres undefined)	none (no result: PMP22 txn prim, HTT prom inh, HTT-AS act, pS6 MEF inh, S16 viability)
CC(C)(O)c1ccc2c(c1)C(=O)C[C@H]1[C@](C)(C(=O)O)CCC[C@]21C	none (no result: PMP22 txn prim, HTT prom inh, HTT-AS act, pS6 MEF inh, S16 viability)
CCOc1ccc(Nc2nc3c(S(=O)(=O)c4ccc(CC)cc4)nnn3c3ccc(Cl)cc23)cc1	PMP22 txn prim 7.9µM | NLuc saturating inactive | NLuc Km ctr inactive | FLuc ctr PMP22 inactive | S16 viab conf inactive | PMP22 txn conf inconclusive
COCCn1c(SCc2ccccc2F)nc2c([nH]c3ccccc32)c1=O	PMP22 txn prim 11µM | NLuc saturating inactive | NLuc Km ctr inactive | FLuc ctr PMP22 inactive | S16 viab conf inactive | PMP22 txn conf inconclusive
Cc1cc(C)c(NC(=O)Cn2c(=O)oc3cc(S(=O)(=O)N4CCCCCC4)ccc32)c(C)c1	PMP22 txn prim inconclusive, HTT prom inh 10µM | NLuc saturating inactive | NLuc Km ctr inactive | FLuc ctr PMP22 inactive | S16 viab conf inactive | PMP22 txn conf inconclusive
CCc1ccc(Nc2nc3c(S(=O)(=O)c4ccc(C)cc4)nnn3c3ccsc23)cc1	PMP22 txn prim 5.8µM | NLuc saturating inactive | NLuc Km ctr inconclusive | FLuc ctr PMP22 inactive | S16 viab conf inconclusive | PMP22 txn conf inactive
Cc1ccccc1NC(=O)Cn1c(=O)n(Cc2ccc3c(c2)OCO3)c(=O)c2ccc(C(=O)NC3CCCCC3)cc21	PMP22 txn prim 11µM, S16 viability inconclusive | NLuc saturating inactive | NLuc Km ctr inactive | FLuc ctr PMP22 inactive | S16 viab conf 24µM | PMP22 txn conf 15µM
O=S(=O)(c1ccc(Cl)cc1)c1nnn2c1nc(N1CCCCC1)c1sccc12	PMP22 txn prim inconclusive | NLuc saturating inconclusive | NLuc Km ctr inactive | FLuc ctr PMP22 inactive | S16 viab conf inactive | PMP22 txn conf inconclusive
Cc1ccccc1S(=O)Cc1ccc(C(=O)N2CCN(c3cccc(C)c3C)CC2)o1 (centres undefined)	PMP22 txn prim inconclusive, HTT prom inh inconclusive, pS6 MEF inh inconclusive
CC(C)(C[C@@](O)(Cc1cc2ccncc2[nH]1)C(F)(F)F)c1cc(F)ccc1O	none (no result: PMP22 txn prim, HTT prom inh, HTT-AS act, pS6 MEF inh, S16 viability)
CCN1CCOC(=O)C1CC(=O)Nc1ccc(C)c(Cl)c1 (centres undefined)	PMP22 txn prim inconclusive, pS6 MEF inh inconclusive, S16 viability inconclusive
O=C(C1CC1)N1CCc2cc(Br)cc(S(=O)(=O)Nc3ccc(C(F)(F)F)cc3)c21	PMP22 txn prim inconclusive, HTT prom inh inconclusive, pS6 MEF inh inconclusive
CCOc1cc(C2CC(=O)Nc3cc4c(cc32)OCCO4)ccc1O (centres undefined)	FH mod inconclusive, S16 viability inconclusive
CC1(C)CC2C(C1)C1(C)CCC13OC3(CO)C2O (centres undefined)	none (no result: PMP22 txn prim, HTT prom inh, HTT-AS act, pS6 MEF inh, S16 viability)
CCc1ccc(C(=O)c2cn(CC(=O)Nc3ccc4c(c3)OCO4)c3ccc(CC)cc3c2=O)cc1	PMP22 txn prim 13µM | NLuc saturating inactive | NLuc Km ctr inactive | FLuc ctr PMP22 inactive | S16 viab conf inconclusive | PMP22 txn conf 12µM | PMP22 HiBiT cnf inconclusive
Cc1cccc(N2CCN(C(=O)c3ccc(CS(=O)c4cccc(Cl)c4)o3)CC2)c1C (centres undefined)	FH mod inconclusive, PMP22 txn prim 9.6µM, HTT prom inh inconclusive, pS6 MEF inh 7.4µM, S16 viability inconclusive | NLuc saturating inactive | NLuc Km ctr inconclusive | FLuc ctr PMP22 inactive | S16 viab conf inactive | PMP22 txn conf inconclusive
CC(=O)c1ccc(N2CCN(S(=O)(=O)c3cc(-c4onc(C)c4C)ccc3C)CC2)cc1	PMP22 txn prim 10µM, HTT prom inh inconclusive | NLuc saturating inconclusive | NLuc Km ctr inconclusive | FLuc ctr PMP22 inactive | S16 viab conf inactive | PMP22 txn conf inactive
CCN1CCOC(=O)C1CC(=O)Nc1cc(Cl)ccc1C (centres undefined)	PMP22 txn prim 11µM, pS6 MEF inh inconclusive, S16 viability inconclusive | NLuc saturating inactive | NLuc Km ctr inactive | FLuc ctr PMP22 inactive | S16 viab conf inconclusive | PMP22 txn conf inconclusive
Cc1ccc(S(=O)(=O)c2nnn3c2nc(NC2CCCCCC2)c2sccc23)cc1C	PMP22 txn prim 20µM | NLuc saturating inconclusive | NLuc Km ctr inactive | FLuc ctr PMP22 inactive | S16 viab conf inactive | PMP22 txn conf 16µM | PMP22 HiBiT cnf inconclusive
CCCCNc1nc2c(S(=O)(=O)c3ccc(Cl)cc3)nnn2c2ccsc12	PMP22 txn prim 20µM | NLuc saturating inactive | NLuc Km ctr inconclusive | FLuc ctr PMP22 inactive | S16 viab conf inactive | PMP22 txn conf inactive
COc1cc(OC)c(NS(=O)(=O)c2ccc3c(c2)NC(=O)CCS3)cc1Cl	PMP22 txn prim 14µM, HTT prom inh 28µM, S16 viability inconclusive | NLuc saturating inconclusive | NLuc Km ctr inconclusive | FLuc ctr PMP22 inactive | S16 viab conf inactive | PMP22 txn conf inconclusive
O=C(c1ccc(Cl)cc1)N(Cc1ccco1)Cc1ccco1	none
